# Reference: ChEMBL document CHEMBL1961873, “Compounds: GSK PKIS; Assays: Nanosyn kinase panel” (2012)
# Experiments:
# [1] = target: Serine/threonine-protein kinase pim-2 (Homo sapiens) (UniProt Q9P1W9); conditions: at 1 µM;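 further: each value is a mean of the inhibition measurements against the kinase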
# [2] = target: Serine/threonine-protein kinase pim-3 (Homo sapiens) (UniProt Q86V86); conditions: at 0.1 µM
# [3] = target: Serine/threonine-protein kinase pim-3 (Homo sapiens) (UniProt Q86V86); conditions: at 1 µM
# [4] = target: T1, MAP kinase-activated protein kinase 5 (Homo sapiens) (UniProt Q8IW41); conditions: at 0.1 µM
# T1 sequence (whole entry): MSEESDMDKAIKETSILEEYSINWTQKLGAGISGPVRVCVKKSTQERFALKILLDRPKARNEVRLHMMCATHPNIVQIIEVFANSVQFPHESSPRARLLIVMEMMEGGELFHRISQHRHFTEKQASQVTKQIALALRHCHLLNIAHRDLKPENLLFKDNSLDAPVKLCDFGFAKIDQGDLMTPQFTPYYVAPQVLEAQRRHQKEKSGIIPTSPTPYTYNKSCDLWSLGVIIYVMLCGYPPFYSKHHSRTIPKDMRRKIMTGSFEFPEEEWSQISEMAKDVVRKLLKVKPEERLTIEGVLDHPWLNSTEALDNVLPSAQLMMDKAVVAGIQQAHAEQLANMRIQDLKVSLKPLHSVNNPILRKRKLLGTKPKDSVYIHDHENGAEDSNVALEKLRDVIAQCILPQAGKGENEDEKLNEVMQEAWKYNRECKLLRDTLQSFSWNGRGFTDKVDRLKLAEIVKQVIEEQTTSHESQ
# [5] = target: T1, MAP kinase-activated protein kinase 5 (Homo sapiens); conditions: at 1 µM
# [6] = target: Serine/threonine-protein kinase SIK1 (Homo sapiens) (UniProt P57059); conditions: at 0.1 µM
# [7] = target: Serine/threonine-protein kinase SIK1 (Homo sapiens) (UniProt P57059); conditions: at 1 µM
# [8] = target: Serine/threonine-protein kinase SIK2 (Homo sapiens) (UniProt Q9H0K1); conditions: at 0.1 µM
# [9] = target: Serine/threonine-protein kinase SIK2 (Homo sapiens) (UniProt Q9H0K1); conditions: at 1 µM
# [10] = target: T2, Serine/threonine-protein kinase TBK1 (Homo sapiens) (UniProt Q9UHD2); conditions: at 0.1 µM;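 further: values are the mean TBK1 inhibition, taken from the GSK PKIS screening data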
# T2 sequence (whole entry): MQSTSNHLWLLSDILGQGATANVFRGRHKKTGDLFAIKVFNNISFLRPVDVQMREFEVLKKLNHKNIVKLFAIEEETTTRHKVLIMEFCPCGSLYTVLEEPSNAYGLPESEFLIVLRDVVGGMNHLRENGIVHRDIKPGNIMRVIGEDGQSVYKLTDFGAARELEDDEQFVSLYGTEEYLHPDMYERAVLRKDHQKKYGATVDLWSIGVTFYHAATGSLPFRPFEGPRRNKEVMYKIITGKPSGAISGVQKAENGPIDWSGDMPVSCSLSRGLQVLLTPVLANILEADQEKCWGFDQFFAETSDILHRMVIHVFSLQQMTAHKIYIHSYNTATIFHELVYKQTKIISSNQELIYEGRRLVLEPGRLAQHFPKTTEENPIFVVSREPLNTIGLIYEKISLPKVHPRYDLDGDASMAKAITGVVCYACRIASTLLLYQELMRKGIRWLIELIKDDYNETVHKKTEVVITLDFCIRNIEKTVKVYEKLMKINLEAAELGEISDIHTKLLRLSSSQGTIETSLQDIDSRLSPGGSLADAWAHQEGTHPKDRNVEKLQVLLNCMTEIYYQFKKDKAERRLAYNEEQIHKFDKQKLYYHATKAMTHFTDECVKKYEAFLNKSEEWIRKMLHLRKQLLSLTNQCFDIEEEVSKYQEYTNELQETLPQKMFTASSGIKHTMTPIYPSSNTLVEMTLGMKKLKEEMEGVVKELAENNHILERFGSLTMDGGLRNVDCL
# Serine/threonine-protein kinase SIK1 (Homo sapiens), sequence (P57059 whole entry): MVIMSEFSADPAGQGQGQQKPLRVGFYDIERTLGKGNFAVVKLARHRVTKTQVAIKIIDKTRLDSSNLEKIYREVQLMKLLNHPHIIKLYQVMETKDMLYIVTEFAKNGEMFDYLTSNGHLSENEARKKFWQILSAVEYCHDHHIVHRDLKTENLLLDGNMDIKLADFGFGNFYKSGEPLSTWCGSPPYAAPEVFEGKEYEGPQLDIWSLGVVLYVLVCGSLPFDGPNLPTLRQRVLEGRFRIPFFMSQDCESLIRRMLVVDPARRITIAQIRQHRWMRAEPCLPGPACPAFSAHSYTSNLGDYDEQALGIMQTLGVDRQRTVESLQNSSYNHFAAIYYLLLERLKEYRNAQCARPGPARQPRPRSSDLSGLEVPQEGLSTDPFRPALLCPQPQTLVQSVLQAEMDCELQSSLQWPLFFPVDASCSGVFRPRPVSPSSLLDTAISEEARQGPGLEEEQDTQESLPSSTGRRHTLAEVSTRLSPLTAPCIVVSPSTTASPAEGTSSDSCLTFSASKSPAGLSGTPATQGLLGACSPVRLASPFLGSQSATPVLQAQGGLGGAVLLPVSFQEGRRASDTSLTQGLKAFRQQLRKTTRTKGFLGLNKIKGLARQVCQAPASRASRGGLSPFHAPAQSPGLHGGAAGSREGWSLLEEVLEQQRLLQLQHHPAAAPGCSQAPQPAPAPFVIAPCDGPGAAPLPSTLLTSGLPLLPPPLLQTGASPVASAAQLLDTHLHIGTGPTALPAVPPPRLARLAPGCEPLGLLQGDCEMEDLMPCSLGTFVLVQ
# Serine/threonine-protein kinase SIK2 (Homo sapiens), sequence (Q9H0K1 whole entry, looked up): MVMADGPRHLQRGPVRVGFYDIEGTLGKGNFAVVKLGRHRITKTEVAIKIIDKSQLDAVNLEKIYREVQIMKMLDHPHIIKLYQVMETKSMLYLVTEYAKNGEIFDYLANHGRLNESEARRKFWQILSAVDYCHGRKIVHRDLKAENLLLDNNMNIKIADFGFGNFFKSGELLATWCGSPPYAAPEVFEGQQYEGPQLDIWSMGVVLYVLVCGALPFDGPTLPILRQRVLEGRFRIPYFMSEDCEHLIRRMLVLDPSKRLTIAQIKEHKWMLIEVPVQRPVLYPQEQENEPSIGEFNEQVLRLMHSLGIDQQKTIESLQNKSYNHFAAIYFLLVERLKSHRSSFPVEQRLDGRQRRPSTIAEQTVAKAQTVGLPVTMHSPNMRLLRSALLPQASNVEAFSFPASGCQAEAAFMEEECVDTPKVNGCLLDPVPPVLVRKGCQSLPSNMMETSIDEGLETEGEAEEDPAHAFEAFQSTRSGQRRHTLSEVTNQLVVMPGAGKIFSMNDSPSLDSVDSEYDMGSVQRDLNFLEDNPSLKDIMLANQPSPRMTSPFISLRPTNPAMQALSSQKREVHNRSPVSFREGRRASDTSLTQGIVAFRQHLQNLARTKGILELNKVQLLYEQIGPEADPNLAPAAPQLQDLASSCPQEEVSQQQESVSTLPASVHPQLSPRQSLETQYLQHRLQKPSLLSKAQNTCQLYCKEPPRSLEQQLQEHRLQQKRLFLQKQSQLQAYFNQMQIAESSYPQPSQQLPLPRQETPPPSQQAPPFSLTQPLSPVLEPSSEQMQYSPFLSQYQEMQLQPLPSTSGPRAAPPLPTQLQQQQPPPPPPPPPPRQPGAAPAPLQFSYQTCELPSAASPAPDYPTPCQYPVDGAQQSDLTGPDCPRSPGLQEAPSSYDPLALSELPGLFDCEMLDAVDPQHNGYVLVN
# Serine/threonine-protein kinase pim-2 (Homo sapiens), sequence (Q9P1W9 whole entry, looked up): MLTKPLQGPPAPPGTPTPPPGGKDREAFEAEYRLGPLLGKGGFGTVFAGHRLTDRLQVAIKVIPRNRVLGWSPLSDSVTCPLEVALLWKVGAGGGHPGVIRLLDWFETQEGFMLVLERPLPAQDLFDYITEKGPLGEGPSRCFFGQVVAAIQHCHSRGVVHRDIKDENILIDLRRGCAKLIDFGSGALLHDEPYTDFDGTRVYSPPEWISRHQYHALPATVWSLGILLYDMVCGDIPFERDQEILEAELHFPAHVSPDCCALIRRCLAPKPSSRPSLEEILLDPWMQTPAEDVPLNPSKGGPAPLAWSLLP
Structure (SMILES),inhibition [1] [%],inhibition [2] [%],inhibition [3] [%],inhibition [4] [%],inhibition [5] [%],inhibition [6] [%],inhibition [7] [%],inhibition [8] [%],inhibition [9] [%],inhibition [10] [%]
COc1cc2c(cc1Nc1nc(N3CCc4ccccc43)c3cc[nH]c3n1)N(C(=O)CN(C)C)CC2,0.38,-0.4,-1.08,0.04,-1.65,3.24,7.48,2.51,-3.15,0.22
Cn1cc(C=C2C(=O)Nc3cccnc32)c2ccccc21,3.47,0.47,11.5,0.25,1.48,-0.28,9.48,2.86,4.37,2.42
Cc1nn(C)c2cc(N(C)c3ccnc(Nc4cccc(S(N)(=O)=O)c4)n3)ccc12,0.81,0.16,-0.2,0.87,1.23,9.49,55.3,7.91,24.3,2.88
c1cnn2ncc(-c3ccnc(Nc4ccc5c(c4)OCCO5)n3)c2c1,4.39,0.84,16.2,1.78,2.58,9.87,20.4,11.1,17.7,3.41
NC(=O)c1cccc(Nc2nccc(Nc3cccc4[nH]ncc34)n2)c1,1.09,-0.77,3.49,-1.41,-1,14.8,68.5,-4.28,32.5,0.88
COc1cc(C=NNc2ncnc3c2cnn3-c2ccccc2)ccc1O,2.11,-0.48,-0.21,0.22,-0.53,5.32,18.5,7.72,20.4,3.55
Cc1cccc(-c2n[nH]cc2-c2ccc3ncccc3n2)n1,-0.16,-1.47,-1.14,0.08,0.05,-0.73,3.97,3.18,13.8,-2.48
Cc1nnc(-c2ccc(C)c(-c3ccc(C(=O)Nc4cccc(C#N)c4)cc3)c2)o1,0.22,0.95,2.47,0.95,0.82,3.54,4.65,4.14,3.76,5.08
Cc1ccc(C(=O)NC2CCCCC2)cc1-c1ccc(C(=O)NCC2CC2)cc1,1.66,22.2,-1,0.69,-0.72,3.08,8.02,2.73,1.96,1.75
CC(C)=Cc1cccc2c1/C(=N/Nc1ccc(S(N)(=O)=O)cc1)C(=O)N2,0.68,1.74,3.98,0.48,2.48,3.24,11.2,4.69,15.5,3.78
COC(=O)Nc1nc2cc(Oc3cccc(NC(=O)Nc4cc(C(F)(F)F)ccc4F)c3)ccc2[nH]1,0.76,0.14,0.51,-0.26,-2.14,0.37,2.51,-0.54,3.76,–
NS(=O)(=O)c1cccc(-c2ccc3c(NC(=O)C4CC4)n[nH]c3c2)c1,0.35,-1.61,1.3,-0.5,0.65,-8.4,-0.1,-0.65,-7.23,0.24
Nc1ncnc2occ(-c3ccc(NC(=O)Nc4cc(C(F)(F)F)cc(C(F)(F)F)c4)cc3)c12,0.27,-1.29,-2.53,0.61,0.59,1.96,2.47,3.48,4.42,-0.65
Fc1cccc(COc2ccc(Nc3ncnc4sc(-c5cccs5)cc34)cc2Cl)c1,1.54,0.47,1.27,0.51,0.8,0.72,7.28,2.25,-2.41,0.83
CC1=C(C(=O)Nc2ccc3[nH]ncc3c2)C(c2ccc(Cl)c(Cl)c2)CC(=O)N1 (centres undefined),-1.37,-0.64,-1.31,0.08,-1.02,6.5,2.84,-0.93,2.87,-0.19
O=C(Nc1n[nH]c2nc(-c3ccco3)c(Br)cc12)C1CC1,0.42,-1.42,-2.95,0.87,0.07,2.49,5.66,3.56,5,6.52
COc1cc2ncn(-c3cc(O[C@H](C)c4ccccc4Cl)c(C(N)=O)s3)c2cc1OC,0.96,2.36,12.4,2.09,4.22,12.6,53.1,10.9,24.8,3.11

Structure (SMILES),inhibition [1] [%],inhibition [2] [%],inhibition [3] [%],inhibition [4] [%],inhibition [5] [%],inhibition [6] [%],inhibition [7] [%],inhibition [8] [%],inhibition [9] [%],inhibition [10] [%]
COc1ccc(-c2nn3ncccc3c2-c2ccnc(Nc3ccc(Cl)c(C(F)(F)F)c3)n2)cc1,0.14,1.02,2.53,1.42,1.91,2.76,5.43,5.44,1.72,0.22
CCn1c(-c2nonc2N)nc2c(C#CC(C)(C)O)nc(CN3CCCC3)cc21,1.6,-0.35,0.7,-0.65,-1.46,-1.04,0.38,-6.78,-1.41,1.77
CC(=O)Nc1cccc(C#Cc2cncnc2Nc2ccc(OCc3cccc(F)c3)c(Cl)c2)n1,-0.75,5.22,9.04,0.35,2.24,-2.62,-1.96,-4.28,-0.46,1.99
COc1ccc(-c2coc3ncnc(N)c23)cc1,1.01,-0.83,-1.2,0.93,0.22,1.16,10.4,5.46,7.65,-0.45
O=C1Nc2ccc(C(=O)c3ccco3)cc2C1=Cc1cc(Cl)c(O)c(Cl)c1,17.9,12,53.4,1.97,8.16,4.01,10.6,10.5,6.6,4.59
N#Cc1c(NC(=O)c2cccc3ccccc23)sc2c1CCCC2,-0.27,-0.51,-1.85,0.72,0.28,7.26,9.67,2.47,12.4,0.12
Cc1cc(O)cc(C)c1/C=C/c1cncc(-c2nn[nH]n2)c1,-2.91,-1.97,-0.67,1.58,1.02,56.2,94.7,6.01,53.7,1.57
[O-][S+]1CCN(Cc2ccc(-c3ccc4ncnc(Nc5ccc(OCc6ccccc6)c(F)c5)c4c3)o2)CC1,0.23,-1.55,-1.98,0.41,-0.19,3.06,3.96,3.09,5.38,1.1
Nc1nc(-c2ccccn2)c(-c2ccc3ncccc3n2)s1,0.01,0.6,2.63,1.31,1.64,4.91,3.52,4.07,4.74,2.8
Nc1ncnc2occ(-c3ccc(NC(=O)Nc4cccc(C(F)(F)F)c4)cc3)c12,0.72,0.78,0.9,1.67,1.36,-0.49,9.69,4.8,3.6,3.95
COC(=O)Nc1nc2cc(Oc3ccc(NC(=O)Nc4cccc(C(=O)O)c4)cc3)ccc2[nH]1,-2.76,1.29,3.84,0.42,1,3.75,1.25,-0.04,2.04,0.81
CCn1c(-c2nonc2N)nc2ccncc21,0.12,-0.49,-1.56,0.36,-0.69,-0.38,8.47,5.56,3.95,2.23
CCn1c(-c2nonc2N)nc2cnc(Oc3cccc(NC(=O)c4ccc(OCCN5CCOCC5)cc4)c3)cc21,0.68,-1.8,2.09,0.82,1.44,4.8,10.1,8.55,13.8,0.71
CS(=O)(=O)CCNCc1ccc(-c2ccc3ncnc(Nc4ccc(OCc5ccccc5)c(Cl)c4)c3c2)o1,0.98,0.47,1.74,0.46,0.34,1.53,4.15,-3.07,-4.01,0.47
COc1ccc(COc2ccc(Cc3cnc(N)nc3N)cc2OC)cc1,3.29,2.12,0.23,-0.2,-1.74,-2.62,2.92,-5.52,-1.07,2.12
CCn1c(-c2nonc2N)nc2cncc(C(=O)N3CC[C@H](N)C3)c21,48.2,51.5,78.9,1.81,2.26,5.73,9.11,4.34,10.1,3.11
